{"source": "PubChem BioAssay (NCI)", "note": "The panel holds about 79,000 compounds, 15% with a hit somewhere; the sample as a whole holds those more often. Unmarked numbers belong to inactive results. Active and inactive are the calls of the source. Cut-off read from the data, not from the text of the source: active = growth inhibition above about 70%; inactive = the rest."}
{"test": "NCI Yeast Anticancer Drug Screen. Data for the cln2 rad14 strain (AID 165);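 note: 0% = growth equal to vehicle treated cultures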", "conditions": "S. cerevisiae cln2 rad14 strain, at 50.0 µM, stronger effect = higher value", "method_in_brief": "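Test compounds were added to cln2 rad14 yeast cultures; inhibition of growth was then determined by comparison with vehicle treatment.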"}
{"smiles": "CC(C)C(=O)CC(Sc1ccc(N)cc1)c1ccccc1", "note": "(stereo not given)", "growth inhibition": "27.8%"}
{"smiles": "CC(C)OP(=O)(OC(C)C)/C(Cl)=N/Nc1ccc([N+](=O)[O-])cc1", "growth inhibition": "89.2% (active)"}
{"smiles": "O=[N+]([O-])c1cc(Cl)ccc1S(=O)(=O)c1ccc(Cl)cc1[N+](=O)[O-]", "growth inhibition": "79.9% (active)"}
{"smiles": "CCCCCCNCCCNc1c2cc(OC)ccc2nc2cccc([N+](=O)[O-])c12", "growth inhibition": "98.8% (active)"}
{"smiles": "N#CCC(=O)N/N=C(\\c1ccccc1)C(c1ccccc1)C1(O)C(=O)Nc2c(Cl)ccc(Cl)c21", "note": "(stereo not given)", "growth inhibition": "6.8%"}
{"smiles": "CN(C)CCNCCCNc1c2ccccc2nc2cccc([N+](=O)[O-])c12", "growth inhibition": "97.5% (active)"}
{"smiles": "CCC[CH2][Ge]([CH2]CCC)([CH2]CCC)[O]C(=O)C(O)c1ccccc1", "note": "(stereo not given)", "growth inhibition": "91.2% (active)"}
{"smiles": "COc1ccc(-c2cc(-c3cc(C)cc(Cl)c3O)nc3[nH]c(=S)[nH]c(=S)c23)cc1", "growth inhibition": "65.5%"}
{"smiles": "O=[N+]([O-])c1ccc(/C=C\\c2ccc3c(c2)OCO3)c([N+](=O)[O-])c1", "growth inhibition": "25.2%"}
{"smiles": "O=C1c2ccccc2N2OC3(N4CCCC4)CCCCC3C12c1ccccc1", "note": "(stereo not given)", "growth inhibition": "1.8%"}
{"smiles": "CC(C)OC(=O)NNc1cc(Cl)ccc1Cl", "growth inhibition": "26%"}
{"smiles": "Cc1oc2ccccc2c(=O)c1Cn1nnc2ccccc21", "growth inhibition": "15.7%"}
{"smiles": "CC1(C)OC(=O)C(=Cc2ccc([N+](=O)[O-])s2)C(=O)O1", "growth inhibition": "30.8%"}
{"smiles": "CCN(CC)CCCNc1ccc([N+](=O)[O-])c2nc3ccc(OC)cc3c(NCCCN(CC)CC)c12", "growth inhibition": "24.8%"}
{"smiles": "COc1cccc(/C=C2\\S/C(=N/Nc3nc(-c4ccc([N+](=O)[O-])cc4)cs3)NC2=O)c1O", "growth inhibition": "76.7% (active)"}
